Experimental data taken from PubChem BioAssay (NCATS).
Several values for one entry are separate records, joined by “and”; a condition that tells them apart may be missing. Identical values can stand only once. Results filed as inconclusive are left out. Activity calls are given as the source filed them. Calls follow the shape of the dose curve; as a rule, active = well fitted curve in the direction sought with a large enough effect; inconclusive = small, poorly fitted or top-dose-only effect, or another doubt; inactive = no such curve, though single readings can be large or run the other way.

experiment: qHTS Assay for Identifying Gametocytocidal Compounds (AID 743244);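 also: actives lower the fluorescent signal which means gametocytes are killed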; conditions: P. falciparum 3D7 stage III-V gametocytes, alamarBlue, 72 h; max response: stronger effect = lower value
Summary of the method: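 Stage III-V P. falciparum 3D7 gametocytes, 20,000 per well, were exposed to compounds for 72 h at 37C, 5% CO2. AlamarBlue was then added for 24 h and viability was read as fluorescence at Ex 525/Em 598 nm.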
% is scaled to controls: 0 for no effect and ±100 for the full control effect.

| SMILES | max response |
| --- | --- |
| COc1ccc(S(=O)(=O)Nc2nnc(CC(C)C)s2)cc1 | 7.52% (inactive) and 10.3% (inactive) |
| CCC(=O)Nc1ccc(O)cc1 | 7.2% (inactive) |
| CC(=O)c1ccc2c(c1)N(CCCN(C)C)c1ccccc1S2 | -10.5% (inactive) |
| C[C@@H]1CCN(C(=O)[C@H](CCCN=C(N)N)NS(=O)(=O)c2cccc3c2NC[C@H](C)C3)[C@@H](C(=O)O)C1 | -0.0233% (inactive) |
| O=c1[nH]c(=O)c2[nH]c(=O)[nH]c2[nH]1 | 19.7% (inactive) and 9.73% (inactive) |
| OCC(O)CN1CCN(c2ccccc2)CC1 (centres undefined) | -0.192% (inactive) |
| O=C(O)Cc1sc(-c2ccccc2)nc1-c1ccc(Cl)cc1 | -5.46% (inactive) and 46.6% (inactive) and 14.6% (inactive) |
| O=C1O[C@H](CO)[C@@H](O)[C@H](O)[C@H]1O | -3.17% (inactive) |
| CC1CC(OC(=O)C(O)c2ccccc2)CC(C)(C)N1C (centres undefined) | 12.1% (inactive) and 4.11% (inactive) |
| C[C@@H]1C[C@H]2[C@@H]3C[C@H](F)C4=CC(=O)C=C[C@]4(C)[C@@]3(F)[C@@H](O)C[C@]2(C)[C@@]1(O)C(=O)CO | 2.1% (inactive) |
| CC1(C)S[C@@H]2[C@H](NC(=O)Cc3ccccc3)C(=O)N2[C@H]1C(=O)O (tested in a mixture with another compound) | -2.5% (inactive) |
| NC(CSCC(=O)O)C(=O)O (centres undefined) | -8.42% (inactive) |
| Cn1c(=O)c2c(ncn2CC2OCCO2)n(C)c1=O | 2.6% (inactive) |
| CCC(=O)c1ccc(O)cc1 | -0.113% (inactive) |
| O=C(O)c1ccccc1-c1ccc(C(F)(F)F)cc1 | -6.58% (inactive) |
| CCN(CC)C(=O)Nc1ccc(OCC(O)CNC(C)(C)C)c(C(C)=O)c1 (centres undefined) | -3.18% (inactive) |
| O=C(Oc1ccccc1C(=O)O)c1ccccc1O | -1.86% (inactive) |

| SMILES | max response |
| --- | --- |
| O=C1OC(OC(=O)c2cccnc2Nc2cccc(C(F)(F)F)c2)c2ccccc21 (centres undefined) | 9.12% (inactive) |
| NS(=O)(=O)c1cc2c(cc1Cl)NC(CSCc1ccccc1)=NS2(=O)=O | -8.8% (inactive) |
| CN(C)CCN(Cc1ccccc1)c1ccccn1 | -8.07% (inactive) |
| CC/C=C(\C(=O)N[C@@H]1C(=O)N2C(C(=O)OCOC(=O)C(C)(C)C)=C(COC(N)=O)CS[C@H]12)c1csc(N)n1 | 11.6% (inactive) and -14.5% (inactive) |
| C[C@H](NC(CCc1ccccc1)C(=O)O)C(=O)N1CCC[C@H]1C(=O)O (some centres undefined) | 7.34% (inactive) |
| C[C@]12CC[C@@H]3c4ccc(O)cc4CC[C@H]3[C@@H]1CC[C@@H]2OC(=O)CCC1CCCC1 | -9.98% (inactive) and 14% (inactive) |
| O=C(O)CC(O)C(=O)O (centres undefined) | -0.517% (inactive) |
| N[C@H]1C(O)O[C@H](CO)[C@@H](O)[C@@H]1O (some centres undefined) | -9.09% (inactive) |
| C=CCn1c(=O)n([C@@H]2O[C@H](CO)[C@@H](O)[C@H]2O)c2nc(N)[nH]c(=O)c21 | 7.63% (inactive) |
| CCOc1nc2cccc(C(=O)O)c2n1Cc1ccc(-c2ccccc2-c2nn[nH]n2)cc1 | 5.7% (inactive) |
| Nc1ccc(S(=O)(=O)Nc2ccc(Cl)nn2)cc1 | 13.8% (inactive) and 15.1% (inactive) |
| CC(=O)Oc1ccc(C2(c3ccc(OC(C)=O)cc3)C(=O)Nc3ccccc32)cc1 | -4.55% (inactive) and 20.8% (inactive) |
| O=C(CCCN1CCN(c2ccccn2)CC1)c1ccc(F)cc1 | 11.2% (inactive) |
| CN1CCC[C@@H]1Cc1c[nH]c2ccc(CCS(=O)(=O)c3ccccc3)cc12 | -0.49% (inactive) |
| CC[C@@]1(c2ccccc2)NC(=O)N(C)C1=O | 7.9% (inactive) |
| N[C@@H](CSSC[C@H](N)C(=O)O)C(=O)O | 13.6% (inactive) |
| C[C@@H]1CN(c2c(F)c(F)c3c(=O)c(C(=O)O)cn(C4CC4)c3c2F)C[C@H](C)N1 | 12.6% (inactive) |
